Data taken from PubChem BioAssay AID463173 (ICCB-Longwood Screening Facility, Harvard Medical School, 2010).
Hit rate of the full screen: of about 52,000 compounds, about 4,300 (8.3%) were called active. What follows is part of a selection rich in actives, with near analogues and random picks from the rest. Values without a mark were called inactive. Rule as the data show it: active = survival mostly below about 52% (no sharp cut-off); inactive = mostly above about 56%.

What follows are compounds tested on DeltatarO mutant (assay: S. aureus survival, RN4220 and DeltatarO strains – OD600, teichoic acid synthesis inhibitors, primary screen (AID 463173)). Settings: S. aureus RN4220 wild type/DeltatarO growth, OD600, 18 h, stronger effect = lower value, screened at 18.75 µg/mL (by protocol).
With `CCN(c1ccccc1)c1nnc(NC(=O)Nc2ccc(C)cc2)s1` the survival was 89%.
`CCOc1ccccc1CNC(=O)c1cc2oc3ccccc3c2n1CC` was tested, and the survival was 2% (active).
In the case of `Cc1cccc(C)c1NC(=O)C(=O)NCC(c1ccc2c(c1)OCO2)N1CCN(C)CC1` (stereo not given), the survival is reported as 88%.
`COc1ccc(OC)c(CNC(=O)c2ccc(-c3nc(CSc4ccccc4)c(C)o3)cc2)c1` gave a survival of 120%.
`O=C(NCCCN1CCN(c2ccc(F)cc2)CC1)c1cc2c(Cl)nc3ccccc3c2s1` gave a survival of 91%.
`CCN(CC)c1ccc(NC(=O)CCc2c(C)nc3ncnn3c2C)c(C)c1` was tested, and the survival was 115%.
With `COc1ccccc1C(=O)Nc1c(C(=O)Nc2ccccc2F)oc2ccccc12` the survival was 13% (active).
In the case of `Cc1ccc(-c2nc(CCNC(=O)C(=O)Nc3ccc(C)c(Cl)c3)cs2)cc1`, the survival is reported as 60%.
Compound `COc1ccc(-c2noc(CCC(=O)Nc3ccccc3Cl)n2)cc1OC` has a survival of 97%.
For `CCCSc1nc2sc3c(c2c(=O)n1-c1ccc(C)c(Cl)c1)CCN(C(C)=O)C3`, the survival was 81%.
`Cc1ccc(-c2nn(CC(=O)Nc3cccc(C(F)(F)F)c3)c(=O)c3ccccc23)cc1` was tested, and the survival was 31% (active).
`COC(=O)c1ccccc1NC(=O)c1nc(S(=O)(=O)Cc2ccccc2F)ncc1Cl` gave a survival of 110%.
`CCCc1ncc(C(O)c2ccccc2OC)n1C` (stereo not given) gave a survival of 85%.
`N#Cc1ccccc1CSc1nc(N)cc(N)n1` gave a survival of 106%.
`CCOc1ccc(N2CC(c3nc4ccccc4n3Cc3cccc(C)c3)CC2=O)cc1` (stereo not given) was tested, and the survival was 42% (active).
`Cn1c(=O)c2c(-c3ccccc3)n3c(c2n(C)c1=O)C(c1cccc([N+](=O)[O-])c1)Nc1ccccc1-3` (stereo not given) showed a survival of 53%.
For `CC(C)c1nn2c(=O)cc(COC(=O)c3ccccc3NC(=O)C3CCCCC3)nc2s1`, the survival was 90%.
With `CC(=O)c1ccc(NC(=O)c2cc3c(=O)oc4ccc(C)cc4c3s2)cc1` the survival was 106%.
In the case of `CCOC(=O)c1c(C)[nH]c(C)c1S(=O)(=O)N1CCC(C(=O)Nc2ccc(C)c(Cl)c2)CC1`, the survival is reported as 79%.
`O=C(Nc1ccccc1C(F)(F)F)C1CCN(S(=O)(=O)c2ccccc2)CC1` was tested, and the survival was 49% (active).
For `Cc1ccccc1Cn1nnc2c(=O)[nH]c(C3CCCN(C(=O)c4ccc(F)cc4)C3)nc21` (stereo not given), the survival was 114%.
`CCCCc1c(C)nc2c(-c3ccc(Cl)cc3)c(C)[nH]n2c1=O` was tested, and the survival was -2% (active).
`COc1cc2c(cc1NC(=O)COc1ccc(Br)cc1)oc1ccccc12` gave a survival of 72%.
Work on `COC(=O)CC1=C(C(=O)OC)C(c2ccc(C(=O)OC)cc2)C(C#N)=C(N)O1` (stereo not given) yielded a survival of 77%.
`CCN=C1S/C(=C\c2cn(CC(=O)NCCOC)c3ccccc23)C(=O)N1CC` showed a survival of 95%.
With `CCOC(=O)CN1C(=O)c2cccnc2Oc2ccccc21` the survival was 87%.
For `COc1ccc(/C=C/C(=O)Nc2ccc3nc(N4CCC(C)CC4)cc(C)c3c2)cc1`, the survival was 51% (active).
`COc1ccc(-c2cc(C)nc3c(-c4ccc(OC)c(OC)c4)c(C)nn23)cc1` gave a survival of 63%.
Compound `CCCS(=O)(=O)N1CC(=O)N(c2cccc(Cl)c2C)C(C)(C(=O)NC2CCCC2)C1` (stereo not given) has a survival of 99%.
Compound `Cc1cccc(-n2c(=O)c3c(c4cc(C)ccc4n3C)n(CC(=O)Nc3ccc(C)cc3C)c2=O)c1` has a survival of 69%.
`COc1ccccc1N1CCN(C(=O)Cn2ncc3c2-c2cc(C)ccc2OC3)CC1` was tested, and the survival was 58%.
For `Cc1ccc(CS(=O)(=O)c2ncc(Cl)c(C(=O)Nc3nc4ccc(C)cc4s3)n2)cc1`, the survival was 6% (active).
`CCc1ccc(-c2[nH]c3c(c2-c2sc(C)c(C(=O)OC)c2O)c(=O)n(C)c(=O)n3C)cc1` gave a survival of 51%.
With `CCCn1c(-c2ccc(F)cc2)cnc1SCC(=O)N1CCCCC1C` (stereo not given) the survival was 74%.
With `Cc1nc2cc(C(=O)O)ccc2n1-c1ccc(C(C)C)cc1` the survival was 68%.
`N#C/C(=C/c1ccc(-c2cccc(C(F)(F)F)c2)o1)C(=O)OC1CCCCC1` showed a survival of 82%.
`O=C(CSc1nc(-c2cccc(F)c2)[nH]c1-c1ccccc1)Nc1ccc2c(c1)OCCO2` showed a survival of 94%.
`CCC(=O)N1CCc2cc(S(=O)(=O)Nc3cc(C)ccc3OC)ccc21` gave a survival of 84%.
`COc1cccc(-n2c(-c3ccccc3F)nc3c(cnn3-c3ccc(C)cc3)c2=O)c1` showed a survival of 75%.
Work on `CCN(CC)C(=O)c1sc2c(c1C)c(=O)n(-c1ccc(C)c(C)c1)c(=O)n2CC(=O)Nc1ccc(F)cc1` yielded a survival of 92%.
`Cc1ccc(NC(=O)CSc2nc(C3CCCC3)nc3c2c(=O)n(C)c(=O)n3C)c(C)c1` showed a survival of 73%.
For `CC(C)c1ccccc1NC(=O)c1cccs1`, the survival was 61%.
With `O=C(NCCc1ccccc1)C(=O)NCC(c1cccnc1)N1CCN(c2ccccc2)CC1` (stereo not given) the survival was 51%.
In the case of `COc1ccccc1CCNC(=O)Cc1c(C)c2cc3c(C)coc3cc2oc1=O`, the survival is reported as 68%.
With `CCN(CC)CCCNC(=O)c1sc2nc3n(c(=O)c2c1C)CCCCC3` the survival was 111%.
Work on `CCN1C2OC(C3OC4C(O3)N(CC)S(=O)(=O)N4CC)OC2N(CC)S1(=O)=O` (stereo not given) yielded a survival of 73%.
In the case of `CCCCNC(=O)CSc1nc2nc(C)c(Cc3ccccc3C)c(C)n2n1`, the survival is reported as 39% (active).
In the case of `Cc1ccc(NC(=O)Cn2c(=O)n(CCCCC(=O)NCCc3ccccc3)c(=O)c3ccccc32)c(C)c1`, the survival is reported as 84%.
Compound `Cc1ccc(C)c(OCCSc2nc3ccccc3n2CC(=O)N2CCOCC2)c1` has a survival of 55%.
`O=C(Cn1nc(Cc2cccnc2)c2ccccc2c1=O)Nc1cccc(C(F)(F)F)c1` gave a survival of 54%.
`COc1ccc(Cl)cc1C(=O)Nc1sc2c(c1C(=O)OC(C)C)CCCC2` gave a survival of 61%.
For `COc1ccc(NC(=O)CSc2nc(-c3ccco3)cc(C(F)(F)F)n2)cc1OC`, the survival was 63%.
`COc1ccc(C(=O)NCC(c2cccnc2)N2CCc3ccccc32)cc1OC` (stereo not given) was tested, and the survival was 57%.
In the case of `CCc1cc(=O)[nH]c(SCc2nc(-c3ccccc3C)no2)n1`, the survival is reported as 84%.
`CCOC(=O)c1ccc(NC(=O)Nc2cc3c(cc2N2CCCCC2)n(CC)c(=O)n3CC)cc1` was tested, and the survival was 57% (active).
`O=C(Nc1ccc(Cl)c(-c2nc3ccccc3o2)c1)c1cccc2c(Cl)cccc12` showed a survival of 84%.
Work on `COc1cc(-c2noc(CN3CCN(c4cccc(Cl)c4)CC3)n2)cc(OC)c1OC` yielded a survival of 77%.
In the case of `COc1cccc(C(=O)CN2CCN(S(=O)(=O)c3ccc(Cl)cc3)CC2)c1`, the survival is reported as 74%.
For `COc1ccc(CNC(=O)Cn2c(=O)nc(-c3ccccc3)c3ccccc32)cc1OC`, the survival was 89%.
`Cc1cccc(N2CCN(C(=O)CN3C(=O)COc4ccc(S(=O)(=O)N5CCC(C)CC5)cc43)CC2C)c1` (stereo not given) showed a survival of 67%.
For `Cc1c(C(=O)N(C)C)sc2c1c(=O)n(-c1ccc(Cl)c(Cl)c1)c(=O)n2CC(=O)Nc1ccc(Br)cc1F`, the survival was 144%.
With `Cc1ccc(N2C(=O)c3n[nH]c(C)c3C2c2ccc(C(C)C)cc2)cc1` (stereo not given) the survival was 39% (active).
With `Nc1ccc2nc(CN3CCOCC3)[nH]c2c1` the survival was 88%.
With `COc1cccc(NC(=O)CCNS(=O)(=O)c2ccc3c(c2)oc(=O)n3C)c1` the survival was 90%.
For `O=C(c1ccccc1Cl)N1CCCCC1CCN1CCCCC1` (stereo not given), the survival was 100%.
For `O=S1(=O)C=C(Sc2nc3ccccc3s2)c2ccccc21`, the survival was 4% (active).
With `O=C(CC1C(=O)N(c2ccccc2)C(=O)N1CCC1=CCCCC1)Nc1ccc(F)cc1` (stereo not given) the survival was 48%.
With `CC(C)CCNC(=O)CSc1nc2ccccc2nc1Cc1ccccc1` the survival was 82%.
`CCOc1ccc(OCC)c(NC(=O)CN(C)S(=O)(=O)c2ccc3[nH]c(=O)oc3c2)c1` was tested, and the survival was 85%.
With `CCOC(=O)c1cccc(-n2nnc3c(sc4nc(C)c(Br)c(C)c43)c2=O)c1` the survival was 92%.
`Cc1ccc(-c2nc(CSc3nnc(C)n4c3cc3occc34)c(C)o2)cc1` gave a survival of 72%.
Compound `COc1cccc(C2C=C(c3ccc(C)c(C)c3)Nc3nnnn32)c1OC` (stereo not given) has a survival of 72%.
In the case of `COc1ccccc1-c1noc(-c2ccc(N3CCN(c4ccccc4)CC3)c([N+](=O)[O-])c2)n1`, the survival is reported as 44% (active).
`CCOc1ccc(NC(=O)c2c(NC(=O)c3ccco3)sc3c2CCC(C(C)(C)C)C3)cc1` (stereo not given) showed a survival of 68%.
For `Cc1ccc(NS(=O)(=O)c2ccc3[nH]c4c(c3c2)CCCCCC4)cc1C`, the survival was -1% (active).
Work on `O=C(COc1ccc(Br)cc1)N/N=C1\SCC(=O)N1c1ccc(F)cc1` yielded a survival of 95%.
`CCc1ccc(NC(=O)C(=O)NCC(c2cccnc2)N2CCN(Cc3ccccc3)CC2)cc1` (stereo not given) was tested, and the survival was 75%.
`O=C(NC1CC(=O)N(c2cccc(F)c2)C1)c1ccc(S(=O)(=O)N2CCCCC2)cc1` (stereo not given) gave a survival of 91%.
`Brc1ccc(-c2cc(-c3ccccc3)no2)cc1` gave a survival of 74%.
For `O=C(Nc1ccc(F)cc1)Nc1ccc2snnc2c1`, the survival was 19% (active).
Work on `CN1CCN(C(c2ccc(F)cc2)c2sc3nc(-c4ccco4)nn3c2O)CC1` (stereo not given) yielded a survival of 79%.
`COc1cccc(C(=O)NCc2nc(-c3ccccc3)no2)c1OC` was tested, and the survival was 43% (active).
Work on `COc1cc(NC(=O)CSc2nc3nc(C)c(Cc4ccccc4Cl)c(C)n3n2)cc(OC)c1` yielded a survival of 73%.
For `CCC(=O)N1c2ccccc2CC1C(=O)NCCc1ccc(C)cc1` (stereo not given), the survival was 75%.
`Cc1c(C(=O)OC2CCC(C)CC2)[nH]c2c1C(=O)CC(c1ccc(N(C)C)cc1)C2` (stereo not given) gave a survival of 68%.
With `Cc1ccc(OCC(=O)Nc2ccc(C(=O)OCc3cc(=O)n4nc(C5CC5)sc4n3)cc2)cc1` the survival was 72%.
`Cc1ccc(Cn2cc(CCC(=O)NCc3ccccc3F)c3ccccc32)cc1` gave a survival of 77%.
For `CCOC(=O)c1c(NC(=O)/C=C/c2ccc(OC)cc2)sc2c1CCC(C)C2` (stereo not given), the survival was 23% (active).
In the case of `N#C/C(=C\c1ccc(-c2ccccc2C(=O)O)o1)c1nc2ccccc2[nH]1`, the survival is reported as 76%.
With `O=C(Nc1ccc(Cl)cc1)c1cc2c(Cl)nc3ccccc3c2s1` the survival was 94%.
